Values without a mark were called inactive. The rule behind the calls is not given here. Where a SMILES comes first, the peptide text is derived from it. The star is where a group is joined. Boc = CC(C)(C)OC(=O)*
Biological target: Pantothenate synthetase (Mycobacterium tuberculosis (strain ATCC 25618 / H37Rv)) (UniProt P9WIL5)
Experiment: Recombinant Mtb pantothenate synthetase (PanC) inhibitors, coupled enzyme, confirmatory (AID 375);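 note: 0% = full reaction with vehicle and 100% = no enzyme background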
Details: coupled enzyme assay; at 10 µM, stronger effect = higher value

Pantothenate synthetase (Mycobacterium tuberculosis (strain ATCC 25618 / H37Rv)), sequence (P9WIL5 whole entry, looked up): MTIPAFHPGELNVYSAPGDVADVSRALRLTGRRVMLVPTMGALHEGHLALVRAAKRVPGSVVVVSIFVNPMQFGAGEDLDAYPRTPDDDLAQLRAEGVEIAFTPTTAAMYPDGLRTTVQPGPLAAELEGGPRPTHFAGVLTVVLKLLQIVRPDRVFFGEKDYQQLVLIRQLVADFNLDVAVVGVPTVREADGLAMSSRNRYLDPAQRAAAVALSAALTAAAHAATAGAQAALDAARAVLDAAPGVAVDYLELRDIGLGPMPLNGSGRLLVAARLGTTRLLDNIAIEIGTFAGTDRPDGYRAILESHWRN

Structure (SMILES) | inhibition
COc1cccc(CNc2cccc3cccnc23)c1O | 0%
O=C(CN1C(=O)CC(c2ccco2)Sc2ccccc21)Nc1ccccc1F (centres undefined) | 0%
COc1ccc(-c2ccc(-c3noc(-c4ccccc4)n3)c(OC)n2)cc1 | 3%
CCN(c1c(C)n(C)n(-c2ccccc2)c1=O)S(C)(=O)=O | 5%
O=C(O)CC1CCCC(c2ccccc2)C1=O (centres undefined) | 5%
Cc1nnc(SCC(=O)Nc2c(Cl)cccc2Cl)[nH]c1=O | 0%
N#Cc1nc(COc2ccccc2Cl)oc1N1CCCCCC1 | 0%
CCOC(=O)N1CCN(c2ncnc3c2[nH]c2ccc(OC)cc23)CC1 | 0%
CC(=O)SCCC(=O)Nc1ccccc1 | 0%
Cc1cc2ncn(N)c2cc1C | 9%
CC(C)CC(NC(=O)OC(C)(C)C)C(=O)NC(C(=O)N1CCCC1C(N)=O)C(C)C (stereo not drawn) (Boc-Leu-Val-Pro-NH2; configuration not given here) | 0%
O=C(O)C1CC=CCC1C(=O)Nc1ccc(S(=O)(=O)N2CCCc3ccccc32)cc1 (centres undefined) | 0%
CC1CCCC(N2CCN(C(=O)c3ccc(F)cc3)CC2)C1 (centres undefined) | 0%
CN1CCc2c(sc3c2C(=O)NC(c2cccc(OC(=O)c4cccs4)c2)N3)C1 (centres undefined) | 0%
CC(NCCc1ccc(O)cc1)C(O)c1ccc(O)cc1 (centres undefined) | 0%
COc1ccc(/C(O)=C2/C(=O)C(=O)N(Cc3cccnc3)C2c2ccncc2)cc1F (centres undefined) | 4%
ON=C1/C(=N\O)CC2(C/C1=N/O)OCCO2 | 0%
COc1ccc(OC)c(C2=NOC(C(=O)Nc3c(C)n(C)n(-c4ccccc4)c3=O)C2)c1 (centres undefined) | 2%
CC1=C(C#N)C(c2ccc3ncccc3c2)C(C#N)=C(C)N1 | 4%
CCOc1ccc(N(CC(=O)NCc2ccco2)S(=O)(=O)c2ccc(OC)c(OC)c2)cc1 | 0%
O=C(CSCc1cnn(-c2ccccc2)c1-n1cccc1)NCC1CCCO1 (centres undefined) | 4%
C=C(Cl)COc1ccc2c(C)cc(=O)oc2c1 | 2%
C=CCNc1nc2c(c(=O)n(C)c(=O)n2C)n1CCCCCC | 0%
O=C(NC1CCCC1)C(c1cccs1)N(C(=O)c1ccno1)c1ccccc1 (centres undefined) | 9%
Cc1cc(C)c(S(=O)(=O)Nc2cccnc2)c(C)c1 | 0%

Structure (SMILES) | inhibition
C/C=C/Cn1c(Br)nc2c1c(=O)[nH]c(=O)n2C | 0%
CSCCC(NC(=O)c1occc1C)C(=O)O (centres undefined) | 0%
NC(=O)c1c(NC(=O)CSc2nnc(-c3ccco3)n2-c2ccccc2)sc2c1CCC2 | 0%
COCCCNC(=O)C(Cc1ccccc1)NS(=O)(=O)c1ccc2c(c1)c(=O)n(C)c(=O)n2C (centres undefined) | 0%
CCn1cc(C(=O)NCc2ccco2)c(=O)c2cc(F)c(N3CCN(C(=O)c4ccco4)CC3)cc21 | 0%
CCOC(=O)c1ccc(CNC(=O)C(Cc2c[nH]c3ccccc23)NC(C)=O)o1 (centres undefined) | 3%
COc1cccc(-c2nc(CS(=O)(=O)CC(=O)Nc3cc(C)ccc3C)c(C)o2)c1 | 0%
Cc1cnn(Cc2ccccc2)c1N | 3%
O=C(Cc1ccsc1-c1ccccc1)NO | 0%
CCn1c(=O)c2cc(S(=O)(=O)NCc3ccccc3)ccc2n(CC)c1=O | 0%
Cc1ccc(C)c(C(=O)CC2(O)C(=O)N(C)c3ccccc32)c1 (centres undefined) | 0%
CC1Cc2ccccc2N1S(=O)(=O)c1cccc(C(=O)OCC(=O)NC2CCS(=O)(=O)C2)c1 (centres undefined) | 0%
COc1ccc(Br)cc1S(=O)(=O)N1CC(C)OC(C)C1 (centres undefined) | 7%
CO[C@H]1C[C@@H]2CC[C@@H](C)[C@@](O)(O2)C(=O)C(=O)N2CCCC[C@H]2C(=O)O[C@H]([C@H](C)C[C@@H]2CC[C@@H](O)[C@H](OC)C2)CC(=O)[C@H](C)C=C(C)[C@@H](O)[C@@H](OC)C(=O)[C@H](C)C[C@H](C)C=CC=CC=C1C | 0%
NC(=O)NC(=O)CSc1cccc(C(F)(F)F)c1 | 0%
CCCC(=O)O[C@]1(C(=O)CCl)[C@@H](C)C[C@H]2[C@@H]3CCC4=CC(=O)C=C[C@]4(C)[C@@]3(F)C(=O)C[C@@]21C | 0%
CCCC(=O)Nc1ccc(OCC(O)CNC(C)C)c(C(C)=O)c1 (centres undefined) | 0%
COC(=O)c1[nH]c2ccccc2c1NS(=O)(=O)c1ccc(OC)cc1OC | 3%
CCCOc1ccccc1NC(=O)c1c(-c2ccccc2)noc1C | 1%
CC1=CC=CC2=NC(=O)CC(C)(C(=O)N(CC(=O)NC(C)C)C3CCCC3)N12 (centres undefined) | 4%
CN1/C(=C\C(=O)Nc2cccnc2)c2ccccc2CC1(C)C | 3%
CCOc1cc(C(=O)N2CCN=C2SC)cc(OCC)c1OCC | 7%
Cc1noc(C)c1S(=O)(=O)Nc1c(C)n(C)n(-c2ccccc2)c1=O | 5%
O=C(CCSc1nccn1Cc1ccccc1)N1CCOCC1 | 0%
Cc1oc(-c2ccc(Cl)cc2)cc1-c1nn2c(-c3ccoc3C)nnc2s1 | 3%

Structure (SMILES) | inhibition
NC(Cc1ccc(Oc2ccc(O)cc2)cc1)C(=O)O (centres undefined) | 0%
Cn1c(=O)c2c(nc(CN3CCc4ccccc4C3)n2Cc2cccc(Cl)c2)n(C)c1=O | 0%
CCN(CCNC(=O)C1CCN(S(=O)(=O)c2cccc3cccnc23)CC1)c1ccccc1 | 1%
C/C=C(\C)c1nnc(NC(=O)C(C)C)s1 | 1%
O=C(Nc1cccc2ccccc12)N1CCOCC1 | 0%
CCOC(=O)C1CCCN(C(=O)c2cc3c(C)nc4ccccc4c3o2)C1 (centres undefined) | 7%
CCCNC(=O)c1ccccc1NC(=O)CN(c1ccccc1OCC)S(C)(=O)=O | 0%
COCCn1c(SCc2csc(-c3ccccc3)n2)nc2ccccc21 | 5%
O=C(NCC(=O)N(c1cccnc1)C(C(=O)NC1CCCCC1)c1cccnc1)c1ccco1 (centres undefined) | 0%
CC(NC(=O)COc1ccc(Br)cc1)C(=O)O (centres undefined) | 0%
CCOC(=O)c1c(C)oc2c1c1c(c3ccccc32)OCN(Cc2cccnc2)C1 | 6%
C=CCn1cnc2c(c1=O)c1nc3ccccc3nc1n2-c1ccc(C)cc1 | 0%
COc1ccc(OC)c(C(=O)CSc2nc3ncccc3[nH]2)c1 | 0%
Cc1ccc2oc(=O)c3cnn(CC(=O)NCCC(C)C)c3c2c1 | 0%
Fc1cc(F)c(F)c(SCCc2ccncc2)c1F | 0%
O=C(Nc1ccc(N2CCCC2)cc1)c1cccc(F)c1 | 4%
Cc1ccc(NC(=O)CCC(=O)O)cc1F | 0%
COc1ccc(C2CC(c3ccco3)n3ncnc3N2)cc1 (centres undefined) | 4%
O=C(O)CCC(=O)c1c[nH]c2ccccc12 | 3%
Cc1ccc(-c2cc(C(=O)O)n[nH]2)o1 | 0%
C=CCn1c(=O)c2ccccc2n2c(SCC(=O)Nc3cc(C)on3)nnc12 | 0%
CCOC(=O)C1CCCn2c1nc1sc3c(c1c2=O)CCCC3 (centres undefined) | 0%
Cc1ccc(C)c(OCCCC(C)(C)C(=O)O)c1 | 0%
CC(=O)c1c(C)nc(C)nc1NC(=O)Cc1ccccc1 | 0%
O=C(O)CCCc1nc(-c2ccccc2)no1 | 0%

Structure (SMILES) | inhibition
C=CCn1c(-c2ccccc2)c[nH]c1=S | 0%
Cc1cc(C(F)(F)F)nn1Cc1ccc(C(=O)NCc2ccco2)o1 | 0%
CC(=O)OCC(=O)[C@@]1(O)[C@H](C)C[C@H]2[C@@H]3CCC4=CC(=O)C=C[C@]4(C)[C@@]3(F)[C@@H](O)C[C@@]21C | 4%
O=c1c2[nH]c3cccc(Cl)c3c2ncn1CCN1CCCCC1 | 6%
CCSc1nncn1/N=C/c1ccc(OC)c(OC)c1 | 4%
O=C(CSc1nc(-c2ccc(F)cc2)cs1)N1CCOCC1 | 0%
CCSc1nc(O)c(CC)c(=O)n1C(C)CC (centres undefined) | 3%
Cc1cccc(-c2nnn(CC/C(N)=N/O)n2)c1 | 3%
O=C1CCc2cc(OCCCCc3nnnn3C3CCCCC3)ccc2N1 | 3%
Cc1c(C(=O)OCC(C)(C)CN(C)C)oc2ccccc12 | 1%
O=C(c1cc(S(=O)(=O)N2CCOCC2)ccc1F)N1CCCc2ccccc21 | 1%
COc1cc(NC2c3ccccc3C(=O)N2c2ccc(C)cn2)cc(OC)c1OC (centres undefined) | 0%
COc1cc(NS(=O)(=O)c2ccc(Br)s2)cc(OC)c1 | 0%
Cc1ccc2c(c1)CCCN2C(=O)Nc1ccc2c(c1)OCO2 | 2%
CCOCC(=O)Nc1c(C(=O)Nc2ccc(OC)cc2OC)oc2ccccc12 | 0%
O=C(CSc1nc2ccccc2c(=O)n1Cc1ccco1)NCc1ccccc1 | 2%
CCn1c(SCC(=O)Nc2ccccc2N2CCCCC2)nc2c1c(=O)n(C)c(=O)n2C | 2%
O=C(CCCn1c(=O)[nH]c2ccsc2c1=O)N1CCN(c2ccccn2)CC1 | 3%
O=C(O)CCc1ccc(-c2cccs2)n1NC(=O)c1ccccc1Br | 0%
Cc1cccc(-n2ncc3c(NCc4ccccn4)ncnc32)c1 | 6%
COc1cccc(NC(=O)CSc2nnc(-c3cccs3)n2C)c1 | 0%
COc1ccc(NC(=O)c2cc(C)on2)cc1OC | 8%
O=C(Nc1ccccc1N1CCN(c2ccc(F)cc2)CC1)c1ccccc1 | 0%
c1ccc(Cc2nnc3n2CCCCC3)cc1 | 6%

From PubChem BioAssay
